According to PubChem BioAssay (NCI):
About 83,000 compounds went through this panel and 20% of them were active in at least one assay; those are over-represented in the sample as a whole.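 Single-concentration screen, 48 h exposure, 96-well plates. Endpoint: percent growth. Below 10 = active.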 Unmarked numbers belong to inactive results. Activity calls are given as the source filed them.

Each compound was assayed on ACHN renal (assay: NCI-60 one-dose screen, 48 h (100 = growth as untreated, 0 = no growth, -100 = all killed)). Conditions: 10 µM unless noted.

| SMILES | growth |
| --- | --- |
| CCOC(=O)CCC(NC(=O)C(Cc1ccc(N(CCCl)CCCl)cc1)NC=O)C(=O)OCC (stereo unspecified) | -33.9% (active) |
| COC(=O)[C@@H](C)C[C@H](Cc1ccccc1)NC(=O)c1nc([C@@H](C[C@H](C(C)C)N(C)C(=O)[C@@H](NC(=O)[C@H]2CCCCN2C)C(C)C)OC(C)=O)sc1C(C)C | 18.4% |
| CCCC(C)C1(CC)C(=O)NC(=O)N(C)C1=O (stereo unspecified) | 107% |
| C=CCCCCCCCCC(=O)[O-].C=CCCCCCCCCC(=O)[O-].[Zn+2] | 101% |
| COc1ccc(C(O)(C(=O)O)c2ccc(OC)cc2)cc1 | 85.8% |
| Nc1c(F)cc(-c2nc3cc(F)ccc3[se]2)cc1F | 68.7% |
| CC(=O)O[C@@H]1CC[C@]2(C)[C@H]3CC[C@]4(C)C(=O)CC[C@H]4[C@@H]3C[C@@H]3SC(N)=N[C@@]32C1 | 93.7% |
| N#CC1(C#N)C(c2ccc(N(CCCl)CCCl)cc2)OC23CCCCC2C1(C#N)C(=N)O3 (stereo unspecified) | 50.2% |
| CCCCNC(c1ccc(Cl)cc1)C(O)c1ccc(Cl)cc1 (stereo unspecified) | 35.2% |
| CCOC(=O)[C@@H](C)C[C@H](Cc1ccccc1)NC(=O)c1csc([C@@H](C[C@H](C(C)C)N(C)C(=O)[C@H](CC)NC(=O)[C@H]2CCCCN2C)OC(C)=O)n1 | 25.9% |
| C[Se]C(=O)c1ccccc1OC(C)=O | 85.9% |
| CN[C@@]1(c2ccccc2Cl)CCCC[C@@H]1NCC1CCCO1 (stereo partly specified) | 99.4% |
| COc1cc2c(cc1OCc1ccccc1)C(CC(C)C)=[N+](C)CC2 | 99.2% |
| CC(=O)O[C@H]1CC[C@H]2[C@@H]3CC=C4c5nc(-c6ccccc6)sc5CC[C@]4(C)[C@H]3CC[C@]12C | 91.8% |
| N#CC1(c2ccccc2)CCN(Cc2ccccc2)CC1 | 98% |
| COc1ccc(/C=C\c2cc(OC)c(OC)c(OC)c2)cc1OCC(=O)Nc1nc2ccc(OC(F)(F)F)cc2s1 | 43.5% |
| CC(C)(C)C(=O)OCOP(=O)(NCc1ccccc1)C1CCCN(O)C1=O (stereo unspecified) | 34.2% |
| CC(=O)Nc1ccc(NC(=O)c2ccc([As](O)O)cc2)cc1 | 105% |

| SMILES | growth |
| --- | --- |
| O[C@H](CN1CC1)[C@@H](O)CN1CC1 | 24% |
| Cc1cc(C)c(CBr)c(C)c1 | 104% |
| CCOP1(=O)CC(C)=C(Cl)C(P(=O)(OCC)OCC)C1 (stereo unspecified) | 110% |
| CC12CCC3C(CCC4=CC(=O)CCC43CF)C1CCC2=O (stereo unspecified) | 120% |
| C=C1[C@@H](C)[C@H]2[C@H](Cc3ccccc3)NC(=O)[C@]23[C@@H](O)/C=C/[C@@](C)(O)C(=O)[C@@H](C)C/C=C/[C@H]3[C@@H]1O | 45.6% |
| NC(=O)C(Br)c1ccccc1 (stereo unspecified) | 87.2% |
| CCC(=O)Nc1ccc(Cl)c(Cl)c1 | 98.2% |
| CC[C@H](C)[C@@H]1OC(=O)C(C)(C)[C@H](O)[C@H](Cc2ccccc2)OC(=O)[C@H](C(C)C)OC(=O)[C@@H](NC(=O)c2cccc(NC=O)c2O)[C@@H](C)OC1=O | 46.4% |
| NC(=S)c1cn(C2OC(CO)C(O)C2O)c2ncnc(N)c12 (stereo unspecified) | -6.08% (active) |
| Nc1ncnc2n[nH]nc12 | 46.5% |
| COc1cc(/C=C/[N+](=O)[O-])cc(OC)c1 | -48.9% (active) |
| Clc1cccc(NCOOC2(OOCNc3cccc(Cl)c3)CCCCCC2)c1 | 80.5% |
| Brc1ccc2c(c1)c(-c1nc(-c3c[nH]c4ncccc34)cs1)cn2CCN1CCOCC1 | 55.2% |
| O=C1C(Cl)=C(N2CCOCC2)C(=O)c2ccccc21 | 78.4% |
| CC1=C(CCCNS(C)(=O)=O)C2=C(C)C3(CC3)[C@@](C)(O)C(=O)C2=C1 | -23.6% (active) |
| CCN(CCO)C(Cc1ccccc1)c1ccccc1 (stereo unspecified) | 108% |
| CCCCC1(CCC)C(=O)NC(=S)NC1=O | 94.8% |
| CC[C@H](C)[C@H](NC(=O)[C@H]1CCCCN1C)C(=O)N(C)[C@H](CC(=O)c1nc(C(=O)N[C@@H](Cc2ccccc2)C[C@H](C)C(=O)O)cs1)C(C)C | 109% |
